Assay outcomes from PubChem.
This is a sample that favours compounds with a hit; in the whole collection about 19% have one here.
IL1B secr inh: qHTS for Inhibitors of Inflammasome Signaling: IL-1-beta AlphaLISA Primary Screen; activity change, % at 57.5 µM; AID 743279, 2014; hit rate 4.7% among 360,000; THP-1 LPS/ATP IL-1B secretion, AlphaLISA, 16 h; hits give low values; in the data active = activity change below about -50%; inconclusive = mostly about -30% to -49%
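THP-1 cells pretreated 1 hr with compounds (up to 57.5 uM final), then stimulated with LPS (250 ng/mL final) plus ATP (1.25 mM final); secreted IL-1B measured by AlphaLISA after 16 hr, decreased signal indicating inhibition.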
HT1080NT lethal: qHTS for induction of synthetic lethality in tumor cells producing 2HG: qHTS for the HT-1080-NT fibrosarcoma cell line; HT-1080-NT fibrosarcoma viability, CellTiter-Glo ATP luminescence, 48 h; hit rate 1.6% among 360,000; Potency, µM (series often up to 46.1 µM), for inactives: at the top dose activity, negative = less viability, most hits filed as cytotoxic; AID 686970, 2013;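 also: NT is the 2HG producing partner of a matched IDH1 knockdown line; potency is read from the fitted curve at half-maximal effect; 0% = DMSO-treated cells and -100% = media-only wells without cells; nearly all actives have a fitted effect of over 55% in size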
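Read-out is CellTiter-Glo luminescence after 10 minutes at room temperature, following 48 hours' compound treatment of HT-1080-NT cells (750 cells/well, RPMI, 5% FBS, 37 degrees C).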
DT40 TDP1 CPT: qHTS for Inhibitors of human tyrosyl-DNA phosphodiesterase 1 (TDP1): qHTS in cells in presence of CPT; chicken DT40 Tdp1-/-;hTDP1 cells + 20 nM CPT, ATP luminescence, 48 h; Potency, µM (titrated, usually from 46.2 µM), for the others: top-dose activity change, negative = growth inhibition, hits mostly inhibitors; hit rate 12% among 420,000; also: potency is read from the fitted curve at half-maximal effect; nearly all actives have a fitted effect of over 55% in size
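Chicken DT40 Tdp1-/- cells stably complemented with human TDP1 were seeded at 400 cells/well in medium containing 20 nM camptothecin, exposed to pin-transferred compounds, and grown at 37 °C for at least 48 hr. Viability was read as ATP luminescence.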
HT1080 IDH1KD tx: qHTS for induction of synthetic lethality in tumor cells producing 2HG: qHTS for the HT-1080-IDH1KD cell line. HT-1080 IDH1 knockdown viability, ATP luminescence, 48 h. Potency, µM (highest dose often 46.1 µM), without a hit: at the top dose activity, negative = toxicity, hits mostly cytotoxic. hit rate 2% among 360,000. AID 686971, 2013;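 also: potency is read from the fitted curve at half-maximal effect; 0% = DMSO wells and -100% = cell-free medium wells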
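CellTiter-Glo luminescence after 48 h compound exposure at 37 degrees C of IDH1-knockdown HT-1080 cells in 5% FBS RPMI. %Activity scaled between DMSO wells and cell-free media wells, with curves fitted and assigned curve classes.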
TDP1 cell noCPT: qHTS for Inhibitors of human tyrosyl-DNA phosphodiesterase 1 (TDP1): qHTS in cells in absence of CPT | Potency, µM (top dose mostly 46.2 µM), for inactives: at the top dose activity change, negative = growth inhibition, most hits filed as inhibitors | DT40 Tdp1-/- hTDP1 cells, no CPT, ATP luminescence, 48 h | hit rate 15% among 420,000; also: potency is read from the fitted curve at half-maximal effect; nearly all actives have a fitted effect of over 55% in size
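Cells were dispensed at 400 per well, compounds added by pin tool, plates incubated ≥48 hr at 37 °C, then CellTiter-Glo added for 30 min at room temperature before luminescence reading. Line: DT40 Tdp1-/- complemented with hTDP1; camptothecin omitted.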
* marks the source's active call; other numbers are inactive results; ? = inconclusive; / = no result given; [ ] = dose if it differs, or a comment. Unless noted, calls follow the shape of the dose curve; as a rule, active = well fitted curve in the direction sought with a large enough effect; inconclusive = small, poorly fitted or top-dose-only effect, or another doubt; inactive = no such curve, though single readings can be large; an effect the other way counts as inactive or inconclusive. Unless noted, % is scaled to controls: 0 for no effect and ±100 for the full control effect.

SMILES | IL1B secr inh | HT1080NT lethal | DT40 TDP1 CPT | HT1080 IDH1KD tx | TDP1 cell noCPT
CC(=O)Nc1ccc(NC(=O)C(C)OC(=O)CCCN2C(=O)c3cccc4cccc(c34)C2=O)cc1 (stereo unspecified) | 2 | 0% | ? | -9% | -26%
CCOc1ccc(NC(=O)CN2CC(c3ccccc3)CC2=O)cc1 (stereo unspecified) | -5 | 5% | 8% | 5% | 9%
CN(C)c1nc(N2CCOCC2)nc(N(c2ccccc2)c2ccccc2)n1 | -12 | 0% | -3% | 0% | 4%
CCOC(=O)c1sc(N)c(C#N)c1CSc1nnc(C2CCCCC2)n1N | -7 | 13% | ? | 22% | -28%
CCC(C)(C)C1CCC2(CC1)NC(=O)N(CC(=O)N1CCN(c3ccccc3OC)CC1)C2=O (stereo unspecified) | -13 | -3% | 21µM* | -1% | 21µM*
Cc1ccc(NC(=O)Cn2cnc3c(oc4ccccc43)c2=O)cc1Cl | / | / | 1% | / | -1%
O=C(NC1CCCCC1)C(c1cccs1)N(Cc1cccs1)C(=O)c1ccco1 (stereo unspecified) | -12 | 8% | 15µM* | -1% | 9.2µM*
NC(=S)NN=C(c1ccc(F)cc1)C1CC1 | -86* | 12% | 21µM* | 17% | ?
N#Cc1c2c(c(NCc3ccco3)n3c1nc1ccccc13)CCC2 | 55 | 2% | -59% | 7% | 21µM*
Cc1ccc(-n2c3c(c(=O)[nH]c2=O)C(NC(=O)c2ccccc2C)(C(F)(F)F)C(=O)N3)cc1 (stereo unspecified) | / | / | 13µM* | / | 23µM*
O=C1CC(c2ccccc2)Cc2[nH]c(=O)c(-c3nc(-c4cccc(Cl)c4)cs3)cc21 (stereo unspecified) | / | / | 5.2µM* | / | 5.2µM*
O=C(NC1CCCC1)C1c2ccccc2OCC(=O)N1Cc1ccco1 (stereo unspecified) | 27 | 19% | 1% | 7% | -5%
CCOC(=O)c1cc(NC(=O)NC2CCCCC2)c(C)nc1C | 16 | 29% | -13% | 24% | -21%
Cc1ccc(-c2nc(S(=O)(=O)c3ccc(F)cc3)c(SCC(=O)NCC3CCCO3)o2)cc1 (stereo unspecified) | 29 | 4% | ? | 3% | ?
CC(=O)Nc1ccc(NC(=O)c2ccc(COc3ccccc3Br)o2)cc1 | -4 | -22% | -23% | -26% | 4%
CCOC(=O)CSc1nc(Cc2ccccc2)nc2ccccc12 | -1 | 4% | -20% | -16% | ?
COc1cccc(NC(=O)CN2C(=O)C(=O)N(C3CCCC3)C2=O)c1 | -1 | -7% | 3% | -19% | 2%
Cc1nc(N2CCOCC2)c2oc3ccccc3c2n1 | 7 | -10% | ? | -12% | 18µM*
CCN(C(=O)CSc1nc2ccccc2n1Cc1cc(C)ccc1C)c1ccccc1 | / | / | 16µM* | / | 23µM*
Cc1ccc(S(=O)(=O)NCC(C)NC(=O)CN2CCOCC2)cc1 (stereo unspecified) | 10 | 20% | -1% | 7% | -7%
COc1ccc(-n2cc(CN(C)C3CCOCC3)c(-c3cccc(F)c3)n2)cc1 | -12 | ? | ? | ? | 18µM*
O=C(COC(=O)/C=C/c1ccco1)Nc1ccc(F)cc1Cl | 11 | 16% | 13% | 19% | 29%
Cc1ccc(/C=C/c2onc(C)c2S(=O)(=O)N2CCC(C(=O)N3CCC(N(C)C(C)C)CC3)CC2)cc1 | / | / | 5.2µM* | / | 6.5µM*
Cc1cc(C(=O)N/N=C/c2c(CO)cnc(C)c2O)c2ccccc2n1 | 162 | ? | ? | 21µM* | ?
COc1ccccc1CNc1ccc2c(c1)CCC2 | -60* | -14% | 4.6µM* | -8% | 10µM*
SMILES | IL1B secr inh | HT1080NT lethal | DT40 TDP1 CPT | HT1080 IDH1KD tx | TDP1 cell noCPT
Cc1ccc(NC(=S)N2CCN(c3ccccn3)CC2)cc1C | -1 | 4% | -15% | 8% | -10%
O=C(NCC1CCCN1S(=O)(=O)c1cccs1)C(=O)Nc1ccc(F)cc1 (stereo unspecified) | -17 | 13% | -50% | 12% | ?
Cc1ccccc1C(=O)NNC(=S)Nc1cccc(C(F)(F)F)c1 | -2 | ? | ? | ? | 23µM*
O=C(COC(=O)c1ccc2c(c1)OCO2)Nc1ccccc1F | 1 | 12% | -13% | 10% | -13%
C[C@H](NC(=O)c1cc2cc(Cl)ccc2n1C)C(=O)N[C@@H](C(=O)O)c1ccccc1 | 14 | 5% | -3% | 1% | 20%
COc1ccc(CCn2c(-c3cc([N+](=O)[O-])cc([N+](=O)[O-])c3)nc3nc4ccccc4nc32)cc1OC | 10 | 3% | ? | 11% | 23µM*
CCc1cnc2c(c1SCc1ccccc1C)c(=O)n(C)c(=O)n2C | / | / | -25% | / | ?
Cc1ncc(CO)c(/C=N/NC(=S)Nc2ccc(C(C)C)cc2)c1O | 166 | 3% | 15µM* | ? | 21µM*
COc1ccc2[nH]c(C)c(CCNc3ccc(C(F)(F)F)cc3[N+](=O)[O-])c2c1 | ? | -5% | ? | -4% | 29µM*
O=c1cc(-c2ccccc2)nc2cc(-c3ccc(F)cc3)[nH]n12 | 5 | ? | 7.3µM* | ? | 6.5µM*
O=C(CSC1CC(=O)N(c2ccc(C(=O)O)cc2)C1=O)Nc1ccc(Cl)cc1 (stereo unspecified) | 7 | -3% | ? | -10% | ?
COc1ccc(Cl)cc1NC(=O)c1nn(-c2ccc(C)cc2)c(=O)n(C)c1=O | / | / | 16µM* | / | -18%
CCc1nnc(NC(=O)CCC(=O)N2CCN(Cc3ccc(F)cc3)CC2)s1 | 22 | 10% | -26% | -4% | -4%
O=C(NCCc1nc2ccccc2n1CCCOc1ccccc1Cl)C1CCCCC1 | / | / | 10µM* | / | 7.1µM*
O=C(CNc1cc(S(=O)(=O)N2CCOCC2)ccc1N1CCCC1)N1CCc2ccccc21 | -16 | 15% | -24% | 4% | ?
COc1ccc(OC)c(/C=C/C(=O)Oc2ccc(C(C)=O)cc2)c1 | -5 | 11% | -3% | 10% | -25%
FC(F)(F)c1cccc(NC(=S)NC(c2ccccc2)c2ccccc2)c1 | -1 | ? | 3.7µM* | ? | 5.2µM*
CC(=O)Nc1ccc(NC(=O)Cn2cnc3c(cnn3C(C)(C)C)c2=O)cc1 | -21 | 12% | -11% | -2% | -11%
O=C(O)COc1ccccc1/C=N/NC(=O)c1cc(-c2ccccc2)nc2ccccc12 | 0 | 4% | -27% | 1% | -28%
